FLuc counter – firefly luciferase modulation, counter-screen for miR-21 project; Potency, µM (highest dose often 57.5 µM), for the others: at the top dose activity change, negative = inhibition, hits mostly inhibitors; purified FLuc, Km substrates, luminescence inhibition; actives 6.9% (n = 360,000); AID 588342; P08659;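 note: plate controls were vehicle for no effect and reference inhibitor for full effect; nearly all actives have a fitted effect of over 55% in size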
Target sequence (P08659 whole entry, looked up): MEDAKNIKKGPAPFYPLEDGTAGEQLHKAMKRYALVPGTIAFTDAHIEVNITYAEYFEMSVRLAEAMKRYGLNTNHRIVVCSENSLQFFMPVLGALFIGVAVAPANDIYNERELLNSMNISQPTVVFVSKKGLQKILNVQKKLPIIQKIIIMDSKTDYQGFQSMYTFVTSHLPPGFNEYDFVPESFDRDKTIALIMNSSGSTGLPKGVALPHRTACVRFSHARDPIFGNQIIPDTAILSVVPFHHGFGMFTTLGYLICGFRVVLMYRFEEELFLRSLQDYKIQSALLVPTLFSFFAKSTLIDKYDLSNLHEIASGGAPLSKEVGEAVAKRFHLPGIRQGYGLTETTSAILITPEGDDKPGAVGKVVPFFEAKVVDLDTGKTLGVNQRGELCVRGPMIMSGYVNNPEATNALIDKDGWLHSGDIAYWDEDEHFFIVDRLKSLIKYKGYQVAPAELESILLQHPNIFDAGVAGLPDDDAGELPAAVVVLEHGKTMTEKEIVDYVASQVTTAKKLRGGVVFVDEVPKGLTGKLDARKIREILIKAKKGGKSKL
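Biochemical qHTS of compounds, final roughly 60 µM downward over six points, against 10 nM purified firefly luciferase using Km concentrations of substrates (10 uM D-luciferin, 10 uM ATP) in Tris acetate pH 7.5 buffer; luminescence output.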
Luc counter – counter-screen: inhibitors of Kinase-Glo firefly luciferase. Q27757. Kinase-Glo luciferase, ATP luminescence, 8 min. Potency, µM (top dose mostly 38.3 µM), inactives show at the highest dose activity change, negative = inhibition, actives largely listed as inhibitors. actives 0.28% (n = 200,000). AID 1379; note: % is set by controls: 0 for no effect and ±100 for the full control effect; nearly all actives have a fitted effect of over 60% in size
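Recombinant Kinase-Glo luciferase, 10 uM ATP (linear range), luciferin; imidazole pH 7.2 / KCl / MgCl2 / Tween / BSA buffer; 8 min RT; luminescence.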
SMN2 splice enh – SMN2 splice variant enhancement; HEK293 SMN2-luciferase splicing reporter, luminescence, 30-36 h; Potency, µM (highest dose often 46.1 µM), for inactives: at the top dose activity change, positive = activation, actives largely listed as activators; actives 2.8% (n = 210,000); AID 1458; note: % of control where 0% means no effect; nearly all actives have a fitted effect of over 55% in size
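HEK293 cells carry an SMN2 minigene-luciferase reporter in which exon 7 inclusion puts luciferase in frame. Cells were seeded at 2000 cells/well, attached for 10-12 hours, then exposed to compounds for 30-36 hours at 37C before ONE-Glo luminescence.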
Rab9 promoter act – activates the Rab9 promoter; Huh7 Rab9 promoter-luciferase reporter, luminescence, 24 h; Potency, µM (top dose mostly 9.22 µM), for the others: at the top dose activation, negative = inhibition, most hits filed as activators; actives 2.8% (n = 320,000); note: % of control where 0% means no effect; nearly all actives have a fitted effect of over 60% in size
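Huh7 cells stably carrying Rab9 promoter–luciferase reporter, plated 1500 cells/well, compound added after 2 h and incubated 24 h at 37 °C; luciferase luminescence then read after 10 min with detection reagent.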
NPC1 prom act – activators of NPC1 promoter; actives 2.4% (n = 320,000); AID 485313; Potency, µM (doses to about 9.22 µM), for the others: at the highest dose activation, usual class: activators; Huh7 NPC1 promoter luciferase reporter, 24 h; note: % of control where 0% means no effect; nearly all actives have a fitted effect of over 60% in size
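Luminescence from an NPC1 promoter-driven luciferase reporter in stably transfected Huh7 cells was measured after 24 h compound treatment at 37 °C, followed by 10 min ambient incubation with luciferase detection reagent.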
ELG1 genotoxic – induces genotoxicity in HEK293T cells with luciferase-tagged ELG1; Potency, µM (series often up to 46 µM), for inactives: at the highest dose activity change, positive = activation, actives largely listed as activators; actives 1.3% (n = 330,000); HEK293T ELG1-luciferase reporter, luminescence, 16 h; AID 504466; note: % of control where 0% means no effect; nearly all actives have a fitted effect of over 60% in size
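Reporter readout depends on ELG1 protein level, which increases with genetic stress. After 16 hr compound exposure at 37 °C, luciferase activity was quantified using ONE-Glo.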
The depositor's hits bear a star; ? = inconclusive; / = no result shown; [ ] = remark or other dose. Only some compounds are listed: those with a hit (about 7.4% of all), similar ones and a draw of the others. Calls come from the whole dose curve; as a rule, active = well fitted curve in the direction sought with a large enough effect; inconclusive = small, poorly fitted or top-dose-only effect, or another doubt; inactive = no such curve, though single readings can be large; an effect the other way counts as inactive or inconclusive. Potency is the fitted concentration of half-maximal effect.

SMILES | FLuc counter | Luc counter | SMN2 splice enh | Rab9 promoter act | NPC1 prom act | ELG1 genotoxic
COc1ccc(OC)c(CCNC(=O)Cn2nc(C)n3c(cc4sccc43)c2=O)c1 | 0% | / | -1% | / | / | /
O=C(c1cc(-c2ccccc2Cl)on1)N1CCN(C(=O)c2ccco2)CC1 | 19µM* | 2% | 5% | -3% | 1% | 1%
O=C(Nc1nnc(-c2ccc3c(c2)CCCC3)o1)c1ccccc1 | 19µM* | -3% | -48% | -6% | 4% | ?
N#Cc1nc(-c2cccc3ccccc23)oc1N1CCCCC1 | ? | 11% | 8% | ? | ? | 16%
COc1ccc(NC(=O)c2cc3ccccc3o2)cn1 | 13µM* | / | / | 2.5µM* | 2.8µM* | ?
CC(C)(C)NC(=O)C(=O)N/N=C/c1ccc(F)cc1 | -8% | -1% | 5% | 2% | 8% | 1%
CCOc1ccc(/C=C/C(=O)c2cccs2)cc1 | / | 14µM* | / | / | / | /
O=C(COC(=O)c1ccc(F)c(S(=O)(=O)N2CCOCC2)c1)c1ccc(Cl)cc1 | 8.5µM* | / | / | 2% | -2% | -1%
CCCCn1cnc2cc(NCc3ccccc3Cl)ccc21 | 24µM* | / | 18% | / | / | /
CCOCCCn1c(=N)c(C(=O)NCc2cccnc2)cc2c(=O)n3cc(C)ccc3nc21 | -2% | / | 12% | / | / | /
C=CCn1c(O)c(N=NC(=O)OCC)c2ccccc21 | -11% | 1% | -11% | 1% | 9% | -1%
COc1ccc(-c2ccc3ccccc3n2)cc1 | 1.2µM* | ? | 13µM* | 0.4µM* | 0.71µM* | 0.92µM*
Cc1ccc(-n2nc(C)c3c(C)cc(=O)n(CC(=O)NCc4ccc(OC(C)C)cc4)c32)cc1 | -5% | / | / | / | / | /
O=C1CN(c2ccccc2)C(=S)N1C(=O)c1ccc(Br)cc1 | 12µM* | / | / | 3.2µM* | 2.2µM* | 18µM*
Cc1cccc(OCc2nc3ccccc3c(=O)n2N)c1 | 17µM* | -9% | ? | ? | ? | ?
O=C(/C=C/Nc1ccccc1F)c1cccs1 | 0.24µM* | ? | 2µM* | 4µM* | ? | ?
CCC(=O)N(CC)c1nc(-c2ccc(OC)cc2)cs1 | 15µM* | 1% | 7% | ? | 4.5µM* | 7%
Cc1nc(NCc2ccccc2)c2nc(-c3ccccc3)n(CCN3CCCC3)c2n1 | / | -1% | 3% | / | / | /
Cc1ccccc1Nc1nnc(SCC2CCCCO2)s1 (stereo unspecified) | 2.4µM* | -28% | 11µM* | 2.8µM* | 0.71µM* | ?
COC(=O)c1ccc(/C=C(\C#N)c2ccccn2)cc1 | 2.4µM* | ? | ? | 0.89µM* | 1.1µM* | 2.6µM*
COc1ccc(OC)c(NC(=O)COCc2cc(-c3ccc(F)cc3)on2)c1 | -3% | / | / | / | / | /
O=C(O)c1ccc2c(c1)C(=O)N([C@H](Cc1ccc(C(F)(F)F)cc1)C(=O)O)C2=O | 2% | / | / | 3% | -1% | /
N/C(=N\OC(=O)C1CCCCC1)c1ccccn1 | 2.4µM* | ? | 12% | 19% | 25% | ?
CSc1cccc(NC(=O)Cn2c3ncccc3c(=O)n2-c2ccc(C)cc2)c1 | -4% | / | / | / | / | /
CC(C)Cn1cc(NC(=O)N2CCN(c3cccc(Cl)c3)CC2)c2ccccc2c1=O | 3% | / | / | / | / | /
SMILES | FLuc counter | Luc counter | SMN2 splice enh | Rab9 promoter act | NPC1 prom act | ELG1 genotoxic
O=C(NCCc1ccccc1)c1cnc2ccccn2c1=O | 11µM* | -7% | 4µM* | 0.56µM* | 0.89µM* | 21%
CCc1cccc(-n2c(=O)c3cccnc3n2CC(=O)NCc2ccccc2)c1 | -15% | / | / | / | / | /
O=C(Nc1ccc(SC(F)F)cc1)c1cc(-c2cccs2)on1 | -14% | / | / | / | / | /
CCCCn1cc(S(=O)(=O)c2ccc(CC)cc2)c(=O)c2cc(F)c(N3CCCC(C)C3)cc21 (stereo unspecified) | -4% | / | / | / | / | /
CC(=O)n1cc(/C=N/NC(=O)c2ccccc2O)c2ccccc21 | 9.5µM* | / | / | ? | 28% | 11%
CCOC(=O)Cn1cc(C(=O)c2cccs2)c2ccccc21 | ? | 0% | 0.14µM* | -5% | 2% | -2%
Cc1ccc(Cl)c2c(N=Nc3ccccc3)c(O)[nH]c12 | 1.2µM* | / | / | ? | ? | ?
O=c1c2ccccc2cnn1Cc1n[nH]c(=S)n1-c1ccc(Cl)cc1 | -1% | 3% | -1% | 1% | 0% | 2%
Cc1cc(C)cc(NC(=O)C2CCCN(C(=O)c3cnn(-c4ccccc4)c3-n3cccc3)C2)c1 (stereo unspecified) | -18% | / | -53% | / | / | /
O=C(COc1ccc2ccccc2c1Br)NC(=S)Nc1cccc(CO)c1 | 8.5µM* | 9% | ? | ? | ? | 21µM*
CCOc1ccc(-c2cn(-c3ccc(C)cc3)c(SCC(=O)Nc3ccc(C)cc3)n2)cc1 | -5% | / | / | / | / | /
CCN(CC)S(=O)(=O)c1ccc2nc(NC(=O)c3cccnc3)sc2c1 | 19µM* | / | / | / | / | /
Cc1ccc([N+](=O)[O-])cc1S(=O)(=O)Nc1cccc(-c2ccc(N3CCCC3)nn2)c1 | 19µM* | / | / | 15% | 18% | 1%
CCOc1ccc2nc(N3CCCC(C(=O)NCCCOC)C3)sc2c1 (stereo unspecified) | 12µM* | / | 14µM* | / | / | /
CCCCC(CC)C/C=C1\CC(C(=O)OCC)Oc2ccccc21 (stereo unspecified) (tested in a mixture with another compound) | / | 1%[39.9 µM] | / | / | / | /
COc1ccc(OCc2cccc(C(=O)Nc3cc(C)on3)c2)cc1 | 3.8µM* | -1% | 0.2µM* | 0.1µM* | 0.1µM* | ?
Cc1ccc(S(=O)(=O)N(C)C)cc1NC(=O)COc1ccc(-c2nnco2)cc1 | 17µM* | / | / | -2% | -6% | -2%
CCCCCn1nc(C(=O)N2CCc3ccccc32)c2ccccc2c1=O | 0% | / | / | -6% | -4% | -1%
COc1ccc(C(=O)NC2CCN(CC(=O)NC3CCCCC3)CC2)cc1 | 4% | / | / | -4% | -2% | -4%
CC(NC(=O)c1noc2c1CCCCC2)c1ccccc1 (stereo unspecified) | -19% | 3% | -1% | 28% | 11% | 5%
Cc1ccnc(Nc2nc(-c3ccc(O)c(O)c3)cs2)c1 | 6µM* | / | / | -4% | ? | 5.8µM*
C/C(=N\O)c1ccc2[nH]ccc2c1 | ? | -2% | 22% | ? | -4% | 15%
COc1ccc(-c2nc3sc(CCNC(=O)C(=O)Nc4ccc(C)c(C)c4)c(C)n3n2)cc1 | -5% | / | / | / | / | /
Cc1cc(C(=O)Nc2ccc(Cl)cc2)c(C)n1-c1ccccc1 | 0.048µM* | / | / | -28% | -24% | ?

Source: PubChem BioAssay
